How the values were obtained:
Assay in all cases: PBM binding z-score (relative to random genomic background probes); higher = stronger binding; sequences stand for … in GC…GCGATTGACAGCGTAGAATGAAGG
[1] = test system: FXR:RXRa (NR concentration 270 nM, RXRa partner concentration 90 nM)
In short: (§1)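 Binding buffer was PBS pH 7.4 with 2% milk, 0.02% Triton X-100, 1 mM DTT, 0.2 mg/mL BSA and 0.4 mg/ml salmon testes DNA. In it, ligand-free nuclear receptor dimers were incubated 1 h on custom Agilent 4×180K protein-binding microarrays carrying double-stranded probes. Antibodies against each partner (one per run) detected binding, and z-scores were calculated against random background probes after regression normalization of scanned fluorescence.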

[2] = test system: LXRa:RXRa (NR concentration 270 nM, RXRa partner concentration 90 nM)
In short: as §1

[3] = test system: LXRa homodimer (NR concentration 270 nM)
In short: as §1

[4] = test system: LXRb:RXRa (NR concentration 270 nM, RXRa partner concentration 90 nM)
In short: as §1

[5] = test system: LXRb homodimer (NR concentration 270 nM)
In short: as §1

[6] = test system: PPARa:RXRa (NR concentration 270 nM, RXRa partner concentration 90 nM)
In short: as §1

[7] = test system: PPARg:RXRa (NR concentration 180 nM, RXRa partner concentration 90 nM)
In short: as §1

[8] = test system: PPARg:RXRa 270nM:90nM, anti-RXR (NR concentration 270 nM, RXRa partner concentration 90 nM)
In short: as §1

[9] = test system: PPARg:RXRa 30nM:10nM, anti-RXR (NR concentration 30 nM, RXRa partner concentration 10 nM)
In short: as §1

[10] = test system: PPARg:RXRa 90nM:30nM, anti-RXR (NR concentration 90 nM, RXRa partner concentration 30 nM)
In short: as §1

| Sequence | PBM binding z-score [1] | PBM binding z-score [2] | PBM binding z-score [3] | PBM binding z-score [4] | PBM binding z-score [5] | PBM binding z-score [6] | PBM binding z-score [7] | PBM binding z-score [8] | PBM binding z-score [9] | PBM binding z-score [10] |
| --- | --- | --- | --- | --- | --- | --- | --- | --- | --- | --- |
| CGAACGAGGGCATGAGTTGATAGGAAATGCCGAT | 0.317 | 0.134 | -0.459 | -0.00432 | -0.811 | 1.27 | 1.61 | 1.43 | 0.315 | 0.987 |
| AGGACGAGGGCACGCTGAGTTGATAGCAGAGTAG | 0.954 | 0.423 | -0.584 | 0.138 | -1.02 | 1.45 | 1.2 | 0.43 | -0.0581 | 0.384 |
| CGAACTAGGTCATCCTGGACAGTGAATACATTGA | 4.25 | 2.46 | 0.715 | 2.21 | 0.266 | 4.76 | 7.88 | 6.36 | 3.97 | 5.92 |
| TCTAGTTGGTCCCGGAGGTCACACACGACGGGTA | 2.88 | 2.9 | 2.37 | 3.18 | 0.951 | 3.55 | 1.68 | 2.9 | 3.06 | 3.11 |
| CCTTACGGGTCAAGATTATAGCACGGGTGGTACG | 4.99 | 3.15 | 0.00162 | 2.76 | 0.37 | 4.61 | 3.55 | 3.6 | 1.65 | 2.56 |
| TCTTGTAGATCAAAGGTTAACAAAGCCGAAGCCT | 1.99 | 2.08 | -0.0148 | 2.16 | 0.107 | 4.9 | 8.48 | 8.41 | 7.57 | 9.81 |
| CGAACTAGGTAAGAACAGGACAGTGAAGGATGAT | -0.196 | -0.204 | -0.208 | -0.602 | -0.626 | 0.502 | 0.928 | 0.462 | 0.267 | 0.273 |
| GGATCGAGGGCAAAGTTGATAGCATCTGTCGACG | 1.65 | 1.21 | -0.00761 | 0.937 | -0.138 | 4.37 | 7.25 | 7.18 | 5.86 | 8.27 |
| AACTCTAGGTAAGACTCAGTTCAGTGAAGAACGC | -0.314 | -0.0738 | 0.141 | -0.191 | -0.311 | 0.00216 | 0.00417 | -0.304 | -0.237 | -0.258 |
| ATCGAAAGGTCGAGGTGAGTCTAGAGAAAGGGAA | 4.71 | 3.71 | 0.045 | 2.76 | 0.53 | 4.63 | 3.46 | 3.62 | 1.16 | 2.32 |
| TGTCAAAGTTCAAAGGTAAGGTAAGTATCCACAC | 7.21 | 6.56 | 4.78 | 4.45 | 1.75 | 5.46 | 8.72 | 7.6 | 5.24 | 7.45 |
| TCTCGGAGGACACGAAGGTCACAGCTTTCCAGAG | 2.69 | 2.82 | 1.52 | 2.65 | -0.279 | 3.64 | 1.64 | 3.1 | 2.74 | 2.74 |
| GCATATAGGTCATACAAGGTGAAAGTCCGATTGT | 6.4 | 5.8 | 2.37 | 4.27 | 0.913 | 5.75 | 7.36 | 6.55 | 4.09 | 6.05 |
| ACTATTAGTTGAGACGAGGGCAACCGGTAGGTTG | 0.623 | 0.318 | 0.134 | 0.06 | -0.0535 | 0.319 | 0.685 | -0.0601 | -0.0682 | 0.00323 |
| TAGCCTGGGTCATTGGGCCAGTATAGTACGCATC | 3.3 | 1.88 | -0.677 | 1.36 | -0.556 | 4.11 | 3.81 | 3.62 | 0.89 | 2.1 |
| CCTACGGGGCCATTCAGAGGTCATTGATCATATG | 3.56 | 4.88 | 6.49 | 4.17 | 0.225 | 3.62 | 1.16 | 2.21 | 0.193 | 1.32 |
| GCTAGGTGGTCAGTAAAAGGTCACACACCGGTCG | 3.63 | 4.57 | 4.44 | 4.2 | 0.699 | 4.56 | 2.78 | 4.14 | 1.72 | 3.51 |
| TCATATAGGGAAACAGGTGAAAGTCCGTAAGTTA | 1.01 | 1.04 | 0.121 | 1.11 | -0.148 | 1.74 | 1.69 | 3.03 | 4.32 | 3.7 |
| ATATGCAGGTTAGCTGGGGTCATTCAGACTAGGC | 4.95 | 5.96 | 3.01 | 4.92 | 0.363 | 4.7 | 2.52 | 3.4 | 0.768 | 2.26 |
| TCTAGCAGGCCGGAGGGTCACTCAAGAGGTACGG | 0.786 | 0.705 | -0.517 | 0.729 | -1.11 | 1.69 | 0.508 | 1.34 | 1.19 | 1.2 |
| TCATATAGGTAAACAGGTGAAAATCCGTAAGTTA | 1.24 | 1.11 | 0.438 | 1.28 | 0.151 | 2.23 | 2.95 | 3.15 | 4.38 | 3.6 |
| ATCTCTAGGTAAGACTCAGTTCAGTGAGGAACGC | 0.151 | 0.565 | 0.658 | -0.0789 | 0.649 | 0.134 | 0.166 | 0.25 | 0.0695 | 0.181 |
| TCATATAGGCAAAGGTGAAAGTCGAACGATATGA | 0.772 | 1.05 | -0.253 | 1.07 | -0.302 | 2.98 | 3.35 | 4.39 | 3.88 | 4.56 |
| TATTGTAGATCAATAGAGGTTAAGAAAGTGCGCT | 0.833 | 3.7 | 0.984 | 1.79 | 0.902 | 1.97 | 0.757 | 0.86 | 0.535 | 0.718 |

From the supplement of paper PMC6555819
